tim10-1 inh: growth inhibitors of tim10-1 mutant yeast, primary screen, luminescence, uHTS | AID 463190, 2010 | inhibition, % at 20 µM | 2.2% of 330,000 active | S. cerevisiae tim10-1 ts strain growth, BacTiter-Glo, 24 h;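 active = inhibition of at least 40%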;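 also: mutant grown at 25 °C; 0% = DMSO wells with yeast and 100% = wells holding no yeast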
PfHsp90 yeast 2: growth inhibition of PfHsp90-expressing yeast, primary screen, antimalarial PfHsp90 inhibitor project, S. cerevisiae, BacTiter-Glo luminescence, single point, set 2. inhibition, % at 9.4 µM. BacTiter-Glo ATP, 48 h; yeast lacking PDR1 and PDR3 efflux regulators. 0.32% of 310,000 active. AID 504621, 2011;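 active = every replicate shows inhibition above about 80%, whatever the replicate mean, limit read from the data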;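 also: 0% = DMSO neutral controls and 100% = 20 µM radicicol positive controls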
tim23-1 inh: growth inhibitors of tim23-1 mutant yeast, primary screen, luminescence, uHTS | S. cerevisiae tim23-1 growth, BacTiter-Glo luminescence, 24 h | inhibition, % at 20 µM | 1.3% of 330,000 active | AID 463212, 2010;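 active = growth inhibition of the mutant yeast at or above 50%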;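 also: temperature-sensitive mutant grown at 25 °C; plate controls were DMSO-treated mutant yeast for no effect and medium wells lacking yeast for full effect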
SUMO Mot1 rescue: yeast Mot1-301 growth rescue at high temperature, primary screen, SUMOylation pathway inhibitor project, S. cerevisiae, ATP luminescence, 38.5C; S. cerevisiae Mot1-301 growth rescue; percent above DMSO median, 100 means doubled; 1% of 320,000 active; growth rescue, % at 18.8 µM;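 active = every valid replicate shows activation above 250% relative to neutral control wells; inactive = the rest, any valid replicate at or below 250%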;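 also: OY570 slx delta 5 strain wells were the positive control but not used for scaling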
TIM10 inh: growth inhibitors of isogenic TIM10 control yeast, primary screen, counter-screen for tim10-1 yeast inhibitor project, luminescence, uHTS; S. cerevisiae TIM10 strain growth, BacTiter-Glo luminescence, 24 h; inhibition, % at 10 µM; 1.4% of 330,000 active;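 active = inhibition of 40% or more at the single tested concentration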;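 also: wild-type TIM10 isogenic control strain grown at permissive 25 °C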
tim10-1 confirm: growth inhibitors of tim10-1 mutant yeast, confirmation, single concentration, luminescence, S. cerevisiae; inhibition, % at 20 µM; AID 463213, 2010; S. cerevisiae tim10-1 ts strain growth, BacTiter-Glo, 24 h; 56% of 7,400 active; shares compounds with tim10-1 inh;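 active = inhibition of yeast growth at or above a set limit in either of two repeat tests at 20 µM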;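 also: tim10-1 mutant grown at permissive 25 °C to find synthetic lethal compounds; 0% = DMSO yeast wells and 100% = medium wells without yeast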
* marks the source's active call; other numbers are inactive results; x = no result given. An excerpt weighted towards active compounds, which were near 4.4% of everything screened.

SMILES	tim10-1 inh	PfHsp90 yeast 2	tim23-1 inh	SUMO Mot1 rescue	TIM10 inh	tim10-1 confirm
CN(C)CCCN(C(=O)c1ccc2c(c1)OCCO2)c1nc2cc3c(cc2s1)OCO3	10	19	8	1	7	x
CCCc1cc(C(=O)NNC(=S)NCc2ccccc2)cs1	44*	39	17	-5	34	29
N/C(=N\OC(=O)c1ccccc1[N+](=O)[O-])c1cccnc1	16	x	23	-10	4	x
O=C(Nc1nccs1)c1ccc(Br)c(S(=O)(=O)N2CCOCC2)c1	48*	-1	29	-16	8	32*
O=C(CNC(=O)c1cccs1)OCC(=O)c1ccc2ccccc2c1	40*	-28	25	-7	38	15
Cc1cccc(N2CCN(S(=O)(=O)c3ccc4c(c3)OCCO4)CC2)c1C	46*	1	37	16	12	32*
O=C(c1ccoc1)N1CCC2(CC1)Oc1ccc(F)cc1C(=O)C21CC(c2ccc(Cl)cc2)=NO1 (centres undefined)	29	x	-7	-20	-13	x
COc1cccc(-c2nc3ccccc3c(=O)o2)c1	48*	-2	36	-42	29	42*
CC1=C(C(=O)OCc2ccccc2)C(c2ccccc2OS(=O)(=O)c2ccccc2[N+](=O)[O-])NC(=O)N1CCCC(=O)O (centres undefined)	9	x	12	-4	0	x
CCCn1nc([N+](=O)[O-])c(C(C#N)c2nc3ccccc3o2)c(Cl)c1=O (centres undefined)	48*	3	42	-26	30	36*
CC1CCN(S(=O)(=O)c2cccc(C(=O)Nc3nccs3)c2)CC1	48*	21	35	-4	23	35*
O=C(c1cc(=O)c2ccccc2o1)N1CCN(c2cccc(Cl)c2)CC1	44*	x	26	10	5	26
O=c1c2[nH]c3ccc(F)cc3c2nc2n1CCCS2	41*	16	32	-24	18	23
CCc1cc2c(cc3c(=O)n(CC(=O)N4CCN(C)CC4)ncn32)s1	-10	-7	-4	0	-10	x
O=C(Nc1cccc(Cl)c1)O/N=C\c1ccncc1	-6	30	-1	-8	8	x
COc1cc(/C=C/c2nc(-c3ccccc3O)n[nH]2)cc(OC)c1OC	40*	-33	45	11	38	28
CC12c3ccccc3C(c3ccccc31)C1C(=O)N(c3cccnc3)C(=O)C12 (centres undefined)	17	-7	35	-2	15	x
CCOC(=O)Nc1ccc2c(CNC(C)c3ccccc3OC)cc(=O)oc2c1 (centres undefined)	47*	-8	32	-12	15	22
CCOC(=O)c1ccc(NC(=S)N2CCC(O)CC2)cc1	6	26	0	10	8	x
CC(=O)n1nc2nc(C)cc(C)c2c1N	6	2	9	-2	-5	x
COc1ccc2sc3ccccc3c(=O)c2c1	9	-9	33	-16	26	x
Cc1ccccc1C(=O)N1CCN(c2ccc(NC(=O)c3ccc4c(c3)OCO4)cc2)CC1	44*	x	29	124	11	29*
CC(C)(C)OC1NS(=O)(=O)OCC1NCOC(Cl)(Cl)Cl (centres undefined)	16	x	24	10	18	x
COc1ccc(C(CCNCc2ccccc2)c2ccc(F)cc2)cc1 (centres undefined)	46*	-4	19	3	9	20
COC1OC2COC(c3ccccc3)OC2C(OC(C)=O)C1OC(C)=O (centres undefined)	x	0	x	x	x	x
CCc1ccc(C(=O)NC(=S)NCc2cccnc2)cc1	14	-20	20	20	-1	x
COc1ccc(-n2c(=S)[nH]c3ccccc32)cc1	42*	-5	26	49	28	15
